About 390 (7%) of roughly 5,600 compounds showed an effect of 50% or more. The sample holds strong results, similar compounds and a random draw of the others, so the mix is not that of the screen.
Assays:
[1] = molecular target: T1, Protein deacetylase HDAC6 (Homo sapiens) (UniProt Q9UBN7); conditions: at 10 µM
T1 sequence (whole entry): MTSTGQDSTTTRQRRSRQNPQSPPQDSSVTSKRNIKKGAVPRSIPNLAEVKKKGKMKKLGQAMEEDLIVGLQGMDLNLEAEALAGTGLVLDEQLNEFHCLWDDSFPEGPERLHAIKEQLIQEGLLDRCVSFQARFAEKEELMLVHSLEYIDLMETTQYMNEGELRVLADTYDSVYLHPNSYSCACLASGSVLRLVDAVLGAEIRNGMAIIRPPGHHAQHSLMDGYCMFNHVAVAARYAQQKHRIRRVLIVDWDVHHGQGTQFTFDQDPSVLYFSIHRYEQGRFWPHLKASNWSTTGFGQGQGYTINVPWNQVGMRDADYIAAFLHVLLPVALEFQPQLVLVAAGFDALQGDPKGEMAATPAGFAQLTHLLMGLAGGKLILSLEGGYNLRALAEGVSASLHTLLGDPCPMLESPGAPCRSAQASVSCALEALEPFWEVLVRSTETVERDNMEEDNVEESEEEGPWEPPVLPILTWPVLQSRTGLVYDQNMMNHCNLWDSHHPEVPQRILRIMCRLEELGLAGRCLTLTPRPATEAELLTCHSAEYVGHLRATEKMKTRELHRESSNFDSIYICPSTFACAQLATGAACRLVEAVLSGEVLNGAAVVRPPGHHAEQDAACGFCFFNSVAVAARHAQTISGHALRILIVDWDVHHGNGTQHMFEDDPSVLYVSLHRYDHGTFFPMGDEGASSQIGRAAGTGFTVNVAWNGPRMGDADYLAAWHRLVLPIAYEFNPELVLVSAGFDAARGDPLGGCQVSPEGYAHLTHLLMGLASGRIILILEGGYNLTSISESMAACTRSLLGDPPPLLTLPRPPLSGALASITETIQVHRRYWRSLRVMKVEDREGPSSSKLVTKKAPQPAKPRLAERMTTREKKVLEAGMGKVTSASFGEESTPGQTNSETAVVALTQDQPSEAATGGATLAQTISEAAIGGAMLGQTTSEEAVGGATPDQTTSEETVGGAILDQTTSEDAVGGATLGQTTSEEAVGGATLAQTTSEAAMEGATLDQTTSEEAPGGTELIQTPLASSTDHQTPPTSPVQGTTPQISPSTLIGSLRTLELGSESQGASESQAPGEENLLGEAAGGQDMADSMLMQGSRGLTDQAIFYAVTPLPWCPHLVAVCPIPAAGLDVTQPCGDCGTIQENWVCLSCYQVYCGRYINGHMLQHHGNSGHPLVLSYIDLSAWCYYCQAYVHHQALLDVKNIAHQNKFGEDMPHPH

[2] = molecular target: Protein deacetylase HDAC6 (Homo sapiens) (UniProt Q9UBN7); conditions: at 10 µM; remark: listed apart in the source

Compound	inhibition [1] [%]	inhibition [2] [%]
O=C1Nc2ccc(I)cc2C1=Cc1cc(Br)c(O)c(Br)c1	72.9	–
COc1cc(N)c(Cl)cc1C(=O)CCC1CCN(CCNS(C)(=O)=O)CC1	-6.48	–
O=C(/C=C/c1ccc(O)c(O)c1)OCCc1ccccc1	80.7	–
COc1cccc([C@@H](C)NCCCc2ccccc2Cl)c1	2.6	–
COc1cc(COc2cc(N)c(Cl)cc2C(=O)CCC2CCN(CCNS(C)(=O)=O)CC2)cc(OC)c1	28.1	–
CCOC(=O)c1ncc2[nH]c3cccc(OC(C)C)c3c2c1C	-0.9	–
O=C1c2ccccc2C(=O)C1c1ccccc1	7.2	–
COC(=O)Nc1ccc(-c2nc(N3CCOCC3)c3cnn(C4CCN(Cc5cccnc5)CC4)c3n2)cc1	-1.91	–
CNC(=O)CN(CCN(CCN(CC(=O)O)CC(=O)NC)CC(=O)O)CC(=O)O	17.5	–
CC(CCCCC(=O)Nc1ccc(C(F)(F)F)cc1)NCCc1c[nH]cn1 (stereo not drawn)	3.94	–
Nc1ccc(F)cc1NC(=O)c1ccc(CNC(=O)/C=C/c2cccnc2)cc1	-6.65	–
Cc1ccc(NC2=CC(=O)c3sc(C)nc3C2=O)cc1	53.2	–
CC1OC1P(=O)(O)O (stereo not drawn)	-9.26	–
CC1(C)CC(Oc2ccc(-c3ccc(-c4cn[nH]c4)cc3O)nn2)CC(C)(C)N1	8.09	–
C#CCN1C(C)=C(C(=O)OC)C(c2cccc([N+](=O)[O-])c2)C(C(=O)OCC)=C1C (stereo not drawn)	-1.94	–
O=C1c2ccccc2C(Cc2ccncc2)(Cc2ccncc2)c2ccccc21	3.99	–
Nc1nc2cc(-c3ccc4ncc(C(=O)N5CCOCC5)n4c3)ccc2o1	17.8	–
CCN(CC)CCCCN1c2ccccc2Oc2ccc(Cl)cc21	22.7	–
O=C(O)c1c2ccccc2cc2ccccc12	22.9	–
COc1ccc2c(c1)-c1nn(CCCN(C)C)c3ccc([N+](=O)[O-])c(c13)N2	9.03	–
O=C(O)c1cccc(-c2noc(-c3ccccc3F)n2)c1	105	–
O=C(NC1CC1)c1cc(-c2cccs2)on1	75.4	–
O=C(Nc1c(Cl)cncc1Cl)c1ccc(OC(F)F)c(OCC2CC2)c1	-1.25	–
O=C1C(Cl)=C(N2CCOCC2)C(=O)N1c1ccc(Cl)c(Cl)c1	86	–
O=C(O)/C=C/c1ccc(O)c(O)c1	-8.03	–

Compound	inhibition [1] [%]	inhibition [2] [%]
CCCCOc1cc(C(=O)OCCN(CC)CC)ccc1N	16.8	–
CCCC(=O)C1(c2ccccc2)CCN(C(=O)[C@@H](Cc2ccc(OC)cc2)NC(=O)[C@@H](N)Cc2cncn2C)CC1	4.5	–
O=C(O)CCCN1C(=O)c2cccc3cccc(c23)C1=O	-3.55	–
CCN(CC)CCOC(=O)C(Cc1cccc2ccccc12)CC1CCCO1 (stereo not drawn)	2	–
CSc1ccc(OCc2ncc([N+](=O)[O-])n2C)cc1	57.1	–
O=C1C[C@@H](c2ccc(O)cc2)Oc2cc(O)ccc21	-5.99	–
CC12CCC(C(=O)N(CCCCN3CCN(c4ccccn4)CC3)C1=O)C2(C)C (stereo not drawn)	4.93	–
Clc1cccc(-n2nnnc2NCc2ccccc2Oc2ccccn2)c1Cl	0.62	–
CC(=O)Oc1ccccc1C(=O)Nc1ccccc1	87.4	–
O=c1c(O)c(-c2ccc(O)cc2O)oc2cc(O)cc(O)c12	92.5	–
COc1ccc(Nc2ncnc3ccc(OC)cc23)cc1	27.1	–
O=C1c2ccccc2-c2n[nH]c3cccc1c23	88.8	–
O=C(O)c1ccccn1	12.2	–
O=C1/C(=C/c2ccccc2)C(NC2CCCCC2)c2ccccc21 (stereo not drawn)	8.83	–
Nc1nc(=O)c2c([nH]1)NC[C@H](CNc1ccc(C(=O)N[C@@H](CCC(=O)O)C(=O)O)cc1)N2C=O	3.47	–
CS(=O)(=O)c1ccc(-c2cnc(NCc3ccco3)n3cnnc23)cc1	7.67	–
Cc1cn(C[C@H](N)C(=O)O)c(=O)n(Cc2ccsc2C(=O)O)c1=O	14.3	–
COc1ccc(F)c(F)c1C(=O)c1cnc(NC2CCN(S(C)(=O)=O)CC2)nc1N	-5.57	–
O=C(/C=C/c1ccc(O)cc1)c1ccc(O)cc1O	98.6	–
COCC(O)Cn1ccnc1[N+](=O)[O-] (stereo not drawn)	2.38	–
Nc1ncc(Cc2ccc(Br)cc2)s1	12.3	–
COc1ccc2cc1Oc1cc3c(cc1OC)CC[N+](C)(C)[C@H]3Cc1ccc(cc1)Oc1c(OC)c(OC)cc3c1[C@@H](C2)[N+](C)(C)CC3	16.5	–
O=C(O)C1=CC(O)C(O)[C@H](O)C1 (stereo partly drawn)	11.8	–
N#Cc1cc(F)cc(-c2nc(-c3ccc(F)cn3)no2)c1	83.6	–
COc1cc2nc(N3CCN(C(=O)C4COc5ccccc5O4)CC3)nc(N)c2cc1OC (stereo not drawn)	6.59	–

Compound	inhibition [1] [%]	inhibition [2] [%]
CCC(=N\O)/C(C)=C/c1ccc(F)cc1	47.7	–
O=C(Cn1ccnc1[N+](=O)[O-])NCc1ccccc1	32.3	–
C=CCOc1ccc(CC(=O)O)cc1Cl	9.47	–
CN1CCN(c2ccc(Nc3ncc4cc(C#N)c(=O)n(C5CCCC5)c4n3)cc2)CC1	-8.66	–
CCc1cn([C@H]2C[C@H](O)[C@@H](CO)O2)c(=O)[nH]c1=O	-6.76	–
Nc1c2c(nc3ccccc13)CCCC2O (stereo not drawn)	7.55	–
COc1cc2nccc(Oc3ccc(NC(=O)Nc4ccc(F)cc4F)c(F)c3)c2cc1OC	10.8	–
C=C1NC[C@H](O)[C@@H](C(=O)O)N1	-0.94	–
CC(C)(O)CNc1nc(Nc2ccnc(C(F)(F)F)c2)nc(-c2cccc(C(F)(F)F)n2)n1	36.2	–
c1ccc(N2CCN(Cc3nc4ccccc4[nH]3)CC2)nc1	20.5	–
C(#Cc1nc2ncccc2nc1OCCN1CCCC1)c1ccccc1	30.5	–
C=CC(=O)c1ccc2ccccc2c1	20.7	–
CC(C)(C)c1cc(C(=O)/C(C#N)=N/Nc2cccc(Cl)c2)no1	58.9	–
C[C@@H](NCc1cc(Br)cc2nc(O)c(O)nc12)P(=O)(O)O	7.12	–
CN1CCN2c3c(cccc31)[C@@H]1CN(CCCC(=O)c3ccc(F)cc3)CC[C@@H]12	-3.09	–
N#Cc1c(O)c2c(-c3ccc(-c4ccccc4O)cc3)csc2[nH]c1=O	94.5	–
COc1cc(C(C)=O)ccc1O	8.46	–
CCc1cc2c(c(CC)n1)CCC(=O)N2Cc1ccc(-c2ccccc2-c2nnn[nH]2)cc1	0.45	–
O=c1cc(N2CCOCC2)nc2c3ccccc3ccn12	33.6	–
O=C(Nc1ccc(Oc2ccc(Cl)cn2)c(Cl)c1)c1ccccn1	44.2	–
CC(C)(O)c1coc(S(=O)(=O)NC(=O)Nc2c3c(cc4c2CCC4)CCC3)c1	-9.36	–
CCCCOc1ccc(C(=O)CCN2CCCCC2)cc1	4.77	–
COC(=O)/C=C/c1cc(O)ccc1O	28.1	–
Nc1ccn([C@@H]2O[C@H](CO)[C@@H](O)C2(F)F)c(=O)n1	-4.87	–
O=C(N/N=C/c1ccc([N+](=O)[O-])o1)c1ccc(O)cc1	18.8	–

Compound	inhibition [1] [%]	inhibition [2] [%]
CCOC(=O)Nc1ccc2c(c1)N(C(=O)CN(CC)CC)c1ccccc1CC2	18.9	–
COc1cccc(/C=N/C=N/c2cccc(OC)c2)c1	99.8	–
Nc1nc(N)nc(-c2cc(Cl)ccc2Cl)n1	17.2	–
CC1(c2ccccc2)OC(C(=O)O)=CC1=O (stereo not drawn)	-2.75	–
CCOC(=O)c1ccc(N2NC(=O)/C(=C/c3ccc([N+](=O)[O-])o3)C2=O)cc1	66.9	–
O=C(Nc1ccc2c(O)cc(S(=O)(=O)O)cc2c1)Nc1ccc2c(O)cc(S(=O)(=O)O)cc2c1	45.9	–
OCCOCCN1CCN(C(c2ccccc2)c2ccc(Cl)cc2)CC1 (stereo not drawn)	89.5	–
CCN1CCCC1CNC(=O)c1cc(S(=O)(=O)CC)c(N)cc1OC (stereo not drawn)	-7.98	–
O=c1cc(N2CCOCC2)oc2c(-c3cccc4c3sc3ccccc34)cccc12	-7.08	–
O=C1c2ccccc2C(=O)C1c1ccc(Cl)cc1	18.6	–
CCNC(=O)/C=C/c1cccc(Br)c1	54.9	–
COc1nccnc1NS(=O)(=O)c1ccc(N)cc1	34.6	–
Cn1cc(C2=C(c3cn(CCCSC(=N)N)c4ccccc34)C(=O)NC2=O)c2ccccc21	-2.47	–
Cc1ccc(NC(=O)c2cccc(N(C)C)c2)cc1NC(=O)c1ccc(O)cc1	80.4	–
CCN(c1cc(C#CCN2CCOCC2)cc(C(=O)NCc2c(C)cc(C)[nH]c2=O)c1C)[C@H]1CC[C@H](N(C)CCOC)CC1	-8.25	–
COc1cc(/C=C/c2ccc(O)cc2)cc(OC)c1	99	–
CN(C)/C=N/c1c(I)cc(I)c(CCC(=O)O)c1I	6.5	–
Cc1cnc(Nc2ccc(OCCN3CCCC3)cc2)nc1Nc1cccc(S(=O)(=O)NC(C)(C)C)c1	25	–
Cc1c[nH]c(=O)n(CCCN2CCN(c3ccccc3OCC(F)(F)F)CC2)c1=O	19.2	–
Cc1cc(OI)c(C(C)C)cc1-c1cc(C(C)C)c(OI)cc1C	7.55	–
CC(C)(C)c1ccc(C(=O)CCCN2CCC(OC(c3ccccc3)c3ccccc3)CC2)cc1	25.3	–
COc1ccc2cc3[n+](cc2c1OC)CCc1cc2c(cc1-3)OCO2	-6.81	–
BISMUTH SUBCITRATE POTASSIUM, CHEMBL1201186	–	16.3

Reference: ChEMBL document CHEMBL4808148, “HDAC6 screening dataset using tau-based substrate in an enzymatic assay yields selective inhibitors and activators” (2021)
